This note sets out measurements from PMC4336329 (PLoS ONE, 2015).

Structures are written as SMILES. Out of some 310,000 compounds screened, about 14,000 (4.5%) showed an effect of 50% or more. Effects have a minus sign here. The full list was thinned out, with strong results kept by preference.
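Also: peak tail current of the secondary pulse compared with the same well before compound.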

The target of this test is human ether-à-go-go-related gene (hERG) potassium channel (human, UniProt Q12809). The experiment in a line: primary screen, population patch clamp on CHO cells stably expressing hERG; higher = less effect of the substance.
human ether-à-go-go-related gene (hERG) potassium channel, sequence (Q12809 whole entry, looked up): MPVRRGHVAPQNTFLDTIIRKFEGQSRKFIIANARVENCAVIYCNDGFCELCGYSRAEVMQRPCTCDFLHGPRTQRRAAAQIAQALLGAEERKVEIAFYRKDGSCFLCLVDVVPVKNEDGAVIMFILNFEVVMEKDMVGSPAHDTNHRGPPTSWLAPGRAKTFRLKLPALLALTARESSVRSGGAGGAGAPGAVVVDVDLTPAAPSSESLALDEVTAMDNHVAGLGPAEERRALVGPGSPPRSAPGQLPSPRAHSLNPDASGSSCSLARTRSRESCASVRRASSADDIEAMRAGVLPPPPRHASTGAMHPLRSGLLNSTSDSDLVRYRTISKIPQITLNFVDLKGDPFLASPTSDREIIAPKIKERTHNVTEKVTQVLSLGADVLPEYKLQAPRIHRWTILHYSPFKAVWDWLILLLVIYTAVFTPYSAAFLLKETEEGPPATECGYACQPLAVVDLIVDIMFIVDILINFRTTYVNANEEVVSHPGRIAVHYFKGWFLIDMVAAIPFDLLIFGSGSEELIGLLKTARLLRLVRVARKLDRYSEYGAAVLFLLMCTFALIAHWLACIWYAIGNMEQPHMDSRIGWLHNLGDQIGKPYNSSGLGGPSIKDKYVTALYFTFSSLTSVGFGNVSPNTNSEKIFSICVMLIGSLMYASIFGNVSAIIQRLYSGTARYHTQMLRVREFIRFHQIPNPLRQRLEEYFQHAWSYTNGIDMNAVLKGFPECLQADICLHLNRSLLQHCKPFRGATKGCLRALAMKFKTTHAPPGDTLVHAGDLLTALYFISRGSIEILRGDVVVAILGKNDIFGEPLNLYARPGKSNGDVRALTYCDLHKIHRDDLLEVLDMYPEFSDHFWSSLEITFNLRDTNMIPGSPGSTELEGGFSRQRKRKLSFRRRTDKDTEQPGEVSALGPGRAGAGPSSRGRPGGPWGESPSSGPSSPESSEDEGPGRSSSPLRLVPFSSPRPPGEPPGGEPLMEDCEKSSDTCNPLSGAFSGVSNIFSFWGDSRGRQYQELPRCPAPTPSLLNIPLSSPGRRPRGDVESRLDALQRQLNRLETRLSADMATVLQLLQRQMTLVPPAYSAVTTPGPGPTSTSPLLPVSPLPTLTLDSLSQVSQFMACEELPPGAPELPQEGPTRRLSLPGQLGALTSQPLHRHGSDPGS
For the compound `N#Cc1nc(-c2ccccc2)oc1N1CCC(C(N)=O)CC1`, the “hERG current change (%, negative = inhibition) at 10uM” value is 9.26%.
The figure for `O=C(Nc1cccc(C(F)(F)F)c1)C(Sc1ncnc2ccccc12)c1ccccc1` (stereo not drawn) is 0.968%; for `Cc1ccc(CN2CCSc3ccc(C(=O)N4CCN(c5ncccn5)CC4)cc32)cc1` it is 19%; for `COc1ccc(-c2cc3nc(-c4ccccc4)cc(N4CCC(O)CC4)n3n2)cc1` it is -7.45%.
The figure for `N=c1c2c3c(sc2ncn1Cc1ccco1)CCCCC3` is -62%; for `CCn1c(/C=C/Nc2ccccc2)[n+](CC)c2cc(Cl)c(Cl)cc21.[I-]` it is -79.3%; for `Cc1nn(CC(=O)Nc2ccc(C(=O)N3CCCC3)cc2)c(=O)c2ccccc12` it is -1.72%.
As to `COc1cc(CN2CCC(Cc3ccccc3)CC2)c([N+](=O)[O-])cc1OC`, the “hERG current change (%, negative = inhibition) at 10uM” value was 0.589%.
On to `CCOc1ccccc1Oc1c(C)oc2cc(OC(=O)N3CCOCC3)ccc2c1=O`, for which the “hERG current change (%, negative = inhibition) at 10uM” value is given as 4.41%.
On to `CCc1cc2ccc(C)cc2nc1SCC(=O)NNC(=O)c1ccco1`, for which the “hERG current change (%, negative = inhibition) at 10uM” value is 12%.
The figure for `CCC1=NC(c2ccccc2OC)N(O)C1(C)C` (stereo not drawn) is 15.9%.
The figure for `CCn1nnc(-c2ccccc2NC(=O)C(F)(F)F)n1` is -9.9%; for `CC1CCN(C(=O)c2[nH]cnc2C(=O)NC2CCN(C(=O)OC(C)(C)C)CC2)CC1` it is 9.62%.
Then `CCCn1c(=N)c(C#N)cc2c(=O)n3cccc(C)c3nc21`, with -53%; and `Cc1ccc2nc3c(cc(C(=O)NC4CCCC4)c(=N)n3CCCn3ccnc3)c(=O)n2c1`, with -58.6%.
On to `O=C1NC(=S)NC(=O)C12C(c1ccc(F)cc1)NC(=S)NC2c1ccc(F)cc1` (stereo not drawn), for which the “hERG current change (%, negative = inhibition) at 10uM” value was -4.14%.
The figure for `CCn1cc(C(=O)N2CC(C)CC(C)C2)c(=O)c2cc(S(=O)(=O)N3CCCC3)ccc21` (stereo not drawn) is 6.81%; for `CC(C)CCNC(=O)C1CCCN(S(=O)(=O)c2ccc(F)cc2)C1` (stereo not drawn) it is 6.85%; for `CN(C)CCOC(=O)c1ccc2c(c1)S(=O)(=O)c1ccccc1C2=O.Cl` it is -6.3%.
The figure for `Cc1cc(Cl)ccc1C(=O)C1CCCN(C(=O)CCN2CCCO2)C1` (stereo not drawn) is -1.54%; for `CCCCOC(=O)c1ccc(NC(=O)C(=O)NCc2ccncc2)cc1` it is -8.29%.
Then `CCOC(=O)c1oc2ccccc2c1CN1CCN(C)CC1.Cl`, with -61.5%.
For the compound `O=C1CC(N2CCN(C/C=C/c3ccccc3)CC2)C(=O)N1Cc1ccc(N2CCCC2=O)cc1` (stereo not drawn), the “hERG current change (%, negative = inhibition) at 10uM” value is reported as -46.7%.
Turning to `COCCNC(=O)c1cccc(OC2CCN(Cc3ccccc3C)CC2)c1`, the “hERG current change (%, negative = inhibition) at 10uM” value stood at 6.34%.
The figure for `COc1cc2c(cc1OC)C(COc1ccc(F)cc1)N(C(C)=O)CC2` (stereo not drawn) is -11.9%; for `COc1cccc(N2CCN(CC(=O)NCc3cccs3)CC2)c1` it is -3.18%; for `CCOC(=O)C1CCCN(C(=O)C2CCN(c3nnc(-n4cccc4)s3)CC2)C1` (stereo not drawn) it is -48.6%.
Then `O=C(c1ccc(-n2cncn2)c([N+](=O)[O-])c1)N1CCN(S(=O)(=O)c2ccccc2F)CC1`, with -45.1%; and `CC(C)N1CC(C(=O)O)CC1=O` (stereo not drawn), with 19%.
Regarding `CC1CN(C2=Nc3cccc4cccc2c34)CC(C)O1` (stereo not drawn), the “hERG current change (%, negative = inhibition) at 10uM” value is recorded as -47.6%.
The figure for `CCCCCC(=O)Nc1cccc(C2=NOC3(C2)C[C@H](C(N)=O)N(C(=O)CCCCC)C3)c1` (stereo partly drawn) is -70.7%; for `Cc1nn2c(NCCCN(C)C)c3c(nc2c1-c1ccccc1)CCCC3` it is -32.2%.
As to `Cc1n[nH]c(=O)n1-c1ccc(C(C)C)cc1`, the “hERG current change (%, negative = inhibition) at 10uM” value was 18.4%.
`CCOc1ccc(/C=N/NC(=O)c2ccc(Cn3cc(Br)cn3)o2)cc1`: the “hERG current change (%, negative = inhibition) at 10uM” value was -56.4%.
The figure for `Cc1[nH]n(-c2ccc([N+](=O)[O-])cc2)c(=O)c1C=NCCc1ccc(S(N)(=O)=O)cc1` is 10.7%; for `COc1ccc(C(CNC(=O)c2cccc(S(=O)(=O)NCc3ccccc3)c2)N(C)C)cc1` (stereo not drawn) it is -24.3%; for `CCn1ccnc1CN1CCc2c([nH]c3ccccc23)C1C1CCCCC1` (stereo not drawn) it is -19.4%.
Then `Cc1ccc(CNc2ccc3c(c2)ncn3C(C)C)cc1`, with -78.3%; and `N=c1c2c(ncn1CCCO)Oc1cc(O)ccc1C2c1ccccc1` (stereo not drawn), with -33.7%.
The figure for `CC(C)(C)NS(=O)(=O)c1cccc(S(=O)(=O)c2cccc(S(=O)(=O)NC(C)(C)C)c2)c1` is -35.3%.
In the case of `c1ccc2c(c1)OCCOCCOCCOCCOCCOc1ccccc1OCCOCCOCCO2`, the “hERG current change (%, negative = inhibition) at 10uM” value was -59.2%.
The figure for `COc1ccc2c(c1)C1NC(=S)N[C@@](C)(O2)C1C(=O)Nc1ccccc1` (stereo partly drawn) is -3.49%.
